Source: PubChem BioAssay (EPA / NIEHS)
The source made the active and inactive calls. Rule for the calls: active = hit-call score of the fitted dose curve at least 0.9, where 1 is the maximum; inactive = score below 0.9.

experiment: ATG_TAL_CIS: Attagene CIS-FACTORIAL HepG2 Assay for human TAL Basal Promoter (AID 2282966); conditions: HepG2 Attagene cis-factorial TAL promoter reporter; actives raise or lower the signal;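 note: background control endpoint measuring basal TAL promoter reporter mRNA not a specific factor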
In short: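 HepG2, transient MRTU transfection, 24 h compound exposure; RNA → oligo(dT) RT → PCR → 6-FAM primer extension → HpaI digest → CE fluorescence. Bidirectional curve fit vs DMSO. Background-control readout.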

Compound | outcome | AC50
CNC | inactive | –
CCOC(=O)CP(=O)(OCC)OCC | inactive | –
Clc1ccc(C2(Cn3cncn3)CC(Br)CO2)c(Cl)c1 (stereo unspecified) | inactive | –
CCSC(C)CC1CC(=O)C(C(CC)=NOC/C=C/Cl)=C(O)C1 (stereo unspecified) | inactive | –
CC(C)(OO)c1ccccc1 | inactive | –
CCCCCCCCSC(=O)Oc1cc(Cl)nnc1-c1ccccc1 | – | 71.3 µM (active)
CC(=O)[O][Hg][c]1ccccc1 | inactive | –
Cn1sc(Cl)cc1=O | inactive | –
CCC(C)(C)c1ccc(O)c(C(C)(C)CC)c1 | inactive | –
CCOP(=S)(OCC)SCCS(=O)(=O)CC | inactive | –
NC(=O)O | inactive | –
CC1(C)Cc2cccc(O)c2O1 | inactive | –
Cc1cc(Cl)ccc1O[C@H](C)C(=O)O | inactive | –
CC12CC1(C)C(=O)N(c1cc(Cl)cc(Cl)c1)C2=O (stereo unspecified) | inactive | –
Cc1ccccc1N | inactive | –
ClCC(Cl)CCl | inactive | –
COC(=O)Cc1ccccc1 | inactive | –
COc1cc2c(cc1OC)[C@@]13CCN4CC5=CCO[C@H]6CC(=O)N2[C@H]1[C@H]6[C@H]5C[C@H]43 | inactive | –
Clc1nc(Cl)nc(Cl)n1 | inactive | –
Cc1cc(=O)[nH]o1 | inactive | –
O=C(OC1CCCCC1)c1ccccc1C(=O)OC1CCCCC1 | inactive | –
N#Cc1ccccn1 | inactive | –
OCC(O)CCl (stereo unspecified) | inactive | –
CC(=[OH+])/C=C(/C)[O-].CC(=[OH+])/C=C(/C)[O-].CC(=[OH+])/C=C(/C)[O-].[Fe] | inactive | –
N#CCc1ccc(Cl)cc1 | inactive | –
C[C@]12CC[C@H](O)CC1=CC[C@@H]1[C@@H]2CC[C@]2(C)C(=O)CC[C@@H]12 | inactive | –
